Source: PubChem BioAssay (several laboratories)
CYP2C19 activ – activators of human cytochrome P450 2C19. P33261. recombinant CYP2C19, luciferin-H EGE luminescence; active compounds read high; 0 = fully inhibited enzyme, 1 = untreated enzyme. activation factor at 5 µM. 96,000 tested, under 10 active. AID 1025;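 active = activation factor of at least 2 at 5 µM in the primary screen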;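 note: 0 = wells with 2.5 mM tranylcypromine and 1 = vehicle-only wells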
Target sequence (P33261 whole entry, looked up): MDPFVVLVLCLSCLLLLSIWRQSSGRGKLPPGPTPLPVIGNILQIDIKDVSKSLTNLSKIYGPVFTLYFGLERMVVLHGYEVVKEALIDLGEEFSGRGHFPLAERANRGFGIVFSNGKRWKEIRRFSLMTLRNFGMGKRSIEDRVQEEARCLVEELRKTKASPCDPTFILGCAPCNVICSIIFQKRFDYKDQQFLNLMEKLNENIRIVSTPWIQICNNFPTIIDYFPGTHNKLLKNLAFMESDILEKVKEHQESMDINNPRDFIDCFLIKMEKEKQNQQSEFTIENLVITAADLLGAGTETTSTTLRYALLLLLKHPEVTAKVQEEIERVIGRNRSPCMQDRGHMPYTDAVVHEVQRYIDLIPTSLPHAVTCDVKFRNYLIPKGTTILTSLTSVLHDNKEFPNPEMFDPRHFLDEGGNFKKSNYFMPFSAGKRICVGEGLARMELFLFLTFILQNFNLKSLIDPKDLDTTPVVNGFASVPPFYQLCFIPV
CYP2C19 inh – blocks human cytochrome P450 2C19 | inhibition, % at 5 µM | P33261 | 96,000 compounds, 21% hits | CYP2C19 Supersomes, luciferin-H EGE luminescence, 30 min;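 active = CYP2C19 inhibition above a set limit at 5 µM in the primary screen, cut at about 50% in these data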;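 note: plate controls were negative control wells for no effect and 2.5 mM tranylcypromine positive control for full effect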
CYP2C9 act – CYP2C9 (human) activation | P11712 | recombinant CYP2C9, luciferin-H conversion, luminescence; active compounds read high; factor 1 = untreated enzyme, 0 = blocked | activation factor at 5 µM | 96,000 compounds, 1.4% hits | AID 1024;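 active = activation factor of 2 or more for CYP2C9 at a 5 µM dose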;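 note: 0 = sulfaphenazole-blocked wells and 1 = vehicle-only wells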
PLK1 kinase inh – blocks human PLK1 kinase activity | inhibition, % at 10 µM | recombinant PLK1 kinase, TR-FRET peptide phosphorylation | 97,000 compounds, 0.53% hits;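 active = inhibition of 50% or more in the single-concentration screen; inactive = inhibition below 50%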;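 note: 0% = DMSO max control and 100% = H-89 dihydrochloride min control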
PLK1 PBD inh – Plk1 (human) PBD binding inhibition. Plk1 PBD phosphopeptide binding, fluorescence polarization. inhibition, %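 (tested at about 20 µM)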. 97,000 compounds, 0.13% hits. AID 693; in the data active = inhibition above about 34%, passing the limit was not always enough
CYP2C9 inhib – blocks human cytochrome P450 2C9; inhibition, % at 5 µM; CYP2C9 Supersomes, luciferin-H conversion, luminescence; 96,000 compounds, 20% hits; P11712;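 active = blocking of liver enzyme CYP2C9 beyond about 50% at 5 µM, limit read from the data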
Numbers without * were called inactive; . = not tested or not shown. The list is not random: actives were taken first. Their share in the collection is about 28%.

SMILES	CYP2C19 activ	CYP2C19 inh	CYP2C9 act	PLK1 kinase inh	PLK1 PBD inh	CYP2C9 inhib
COc1ccccc1C1CC(c2c(-c3ccccc3)c3cc(Cl)ccc3[nH]c2=O)=NN1S(C)(=O)=O (stereo not given)	0.7	28.3	0.4	-5.4	-27.9	59.5*
CCCCC1CC1C(=O)Nc1ccc(OC)c(OC)c1 (stereo not given)	0.1	91.7*	0.4	.	.	59.1*
CC(CCc1ccccc1)NC(=O)c1ccc(Cl)nc1 (stereo not given)	0.7	26.0	0.8	-6.6	-17.8	20.2
COc1ccc(-c2nnc(SCc3c(C)noc3C)n2N)cc1OC	0.8	22.9	0.7	-7.4	34.7	26.2
Fc1ccc(OCc2nnc(SCCN3CCOCC3)o2)cc1	.	.	.	-5.2	9.7	.
Cc1cccc(N=C(N2CCOCC2)P(=O)(N2CCOCC2)N2CCOCC2)c1	1	-2.6	0.8	-8.6	-5.6	18.8
O=C(CSc1nnc(-c2ccco2)n1CC1CCCO1)c1ccc(F)cc1 (stereo not given)	0.6	38.6	1.1	17.9	4.1	-8.9
Cc1sc2ncnc(OCC(=O)N3CCN(S(=O)(=O)c4ccccc4)CC3)c2c1C	.	.	.	5.5	6.3	.
O=C(CN1C(=O)c2ccccc2C1=O)NCC1CCCO1 (stereo not given)	1.2	-18.1	1.1	-13.7	5.7	-12.3
N#CC1=C(SCc2ccccc2)NC(=O)CC1c1ccco1 (stereo not given)	0.7	28.2	0.3	-1.6	-14.5	71.3*
FC(F)Sc1ccc(Nc2ncnc3nc[nH]c23)cc1	.	.	.	60.1*	9.5	.
Cc1cccc(-c2onc3ccc(C4(C)OCCO4)cc23)c1	0.1	88.5*	0.1	-1.0	2.5	93.4*
COc1cccc(C2CC(c3c(-c4ccccc4)c4cc(Cl)ccc4[nH]c3=O)=NN2S(C)(=O)=O)c1OC (stereo not given)	0.8	24.5	0.5	-2.4	-3.0	50.6*
C=CCSc1nnc(NC(=O)CSc2nnc(C)s2)s1	0.8	18.0	0.7	-12.7	10.5	28.4
OC(c1ccccc1)(c1ccc(F)cc1)C(c1ccccc1)N1CCOCC1 (stereo not given)	0.3	68.7*	1	-3.7	-15.2	4.2
COc1nnc(-c2ccc(N3CCOCC3)c(NC(C)=O)c2)c2ccccc12	1	-0.8	0.6	-4.3	3.1	35.5
COc1ccc(CCN(Cc2nc(-c3ccccc3)no2)Cc2nc(-c3ccccc3)no2)cc1OC	0.5	53.7*	0.1	-16.8	3.6	86.1*
O=C(CCCCCn1c(=O)[nH]c2ccsc2c1=O)NCc1cccs1	0.6	38.3	0.2	.	.	80.8*
CC(C)C(=O)Nc1cccc(C(=O)Nc2ccccc2C(=O)O)c1	1	-4.8	0.2	2.6	14.8	83.4*
COc1ccc(-c2c[n+]3c4n2CCCCC4=C(c2ccccc2)C3)cc1	1.1	-10.8	1	-19.6	-8.4	-0.9
COc1ccc(CCNC(=O)c2c(O)c3cccc4c3n(c2=O)CC4)cc1OC	0.4	55.3*	0.3	.	.	72.4*
Cc1c(C(=O)NCc2ccc3c(c2)OCO3)oc2ccc(S(=O)(=O)N3CCC(C)CC3)cc12	.	.	.	1.0	11.3	.
Cc1ccc2nc3n(c(=O)c2c1)CCCCC3	.	.	.	-9.2	8.7	.
CC(C)(C)C(=O)Cn1ncc(NC2CC2)c(Br)c1=O	0.4	62.5*	1.1	-9.1	8.8	-13.5
CNC(=O)CN(Cc1ccccc1)S(=O)(=O)c1ccccc1	0.4	59.3*	0.9	.	.	14.4
CCOc1ccccc1Nc1nnc(SCC(=O)N2CCCC2)s1	1	4.4	2.3*	-5.6	6.8	-130.5
Cc1cnc(C)c(N2CCC(C(=O)NC(C)c3cccs3)CC2)n1 (stereo not given)	0.7	31.3	1.4	-12.0	-4.5	-40.5
Cc1ccc2c(c1)N(CC(=O)N1CCCc3ccccc31)C(=O)CO2	0.7	34.4	0.9	-9.3	8.3	10.5
Cc1c(C(=O)Nn2cnnc2)oc2ccccc12	0.3	74.3*	0.8	-8.3	11.5	16.5
CCOc1cc(CO)cc(Br)c1OCC(=O)O	.	.	.	-3.0	12.2	.
